Here are results for 12 compounds from PubChem BioAssay (Tox21).

Experiment [1] is described as follows: qHTS assay for small molecule activators of the heat shock response signaling pathway - cell viability counter screen (AID 743209). Also: nearly all actives have a fitted effect of over 50% in size. The gist of the method: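 Counter screen for cytotoxicity in HeLa HSE-bla reporter cells. Treatment was 5 h at 37 C; viability was detected by luminescent ATP assay (CellTiter-Glo) in the same wells as the beta-lactamase read.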
(qHTS replaces the single test concentration by a dilution series.)

A short description of experiment [2]: qHTS assay for small molecule activators of the heat shock response signaling pathway (AID 743210; active = well fitted activation curve with a large enough effect in the signal ratio in the repeat runs, with a control signal flat, not every such curve was filed as active; the % refers to the signal ratio; also: series mostly up to about 63 µM). In short, it runs like this:
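HSE-bla HeLa cells (beta-lactamase reporter under heat shock response elements) were exposed to compounds for 5 h at 37 C, then loaded with LiveBLAzer B/G FRET substrate for 2.5 h at room temperature before fluorescence reading.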

Experiment [3] concerns the target Peroxisome proliferator-activated receptor delta (Homo sapiens) (UniProt Q03181). Nature of the experiment: qHTS assay to identify small molecule agonists of the peroxisome proliferator-activated receptor delta (PPARd) signaling pathway (AID 743212; calls by dose curve). The gist of the method:
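GeneBLAzer PPARd UAS-bla HEK293H cells (beta-lactamase reporter under UAS control), plated and rested 5 h at 37 C, then exposed to compounds in DMSO at 37 C; LiveBLAzer B/G FRET substrate added, 2 h room temperature, fluorescence read.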

A short description of experiment [4]: qHTS assay to identify small molecule antagonists of the peroxisome proliferator-activated receptor delta (PPARd) signaling pathway - cell viability counter screen (AID 743213). Also: nearly all actives have a fitted effect of over 50% in size. In short, it runs like this: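 In this counter screen, HEK293H cells carrying a UAS-beta-lactamase reporter are co-treated with test compounds and 300 nM L165041 (final) for 17 h at 37 C; cell viability is quantified by CellTiter-Glo luminescence.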

Experiment [5] can be described thus: qHTS assay to identify small molecule agonists of the farnesoid-X-receptor (FXR) signaling pathway - cell viability counter screen (AID 743218). Also: nearly all actives have a fitted effect of over 45% in size. Also: potency is read from the fitted curve at half-maximal effect. In short, it runs like this:
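After 16 h at 37 C with test compounds, FXR-bla HEK 293T cells were given LiveBLAzer B/G substrate for 2 h at RT and then CellTiter-Glo; luminescence was taken after 30 min.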

The target of experiment [6] is Bile acid receptor (Homo sapiens) (UniProt Q96RI1). Description: qHTS assay to identify small molecule agonists of the farnesoid-X-receptor (FXR) signaling pathway (AID 743220; active = well fitted activation curve with a large enough effect in the signal ratio in the repeat runs, not every such curve was filed as active; the % refers to the signal ratio). In short, it runs like this:
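Beta-lactamase reporter under UAS control in GeneBLAzer FXR HEK 293T cells (5000/well) measured with LiveBLAzer FRET substrate after 2 h at room temperature. Compound exposure lasted 16 h at 37C.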

Experiment [7] can be described thus: qHTS assay to identify small molecule antagonists of the farnesoid-X-receptor (FXR) signaling pathway - cell viability counter screen (AID 743221; active = well fitted cell-killing curve with a large enough effect in the repeat runs, not every such curve was filed as active; also: nearly all actives have a fitted effect of over 50% in size). The gist of the method:
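CellTiter-Glo, 30 min RT, luminescence; same wells as the LiveBLAzer FRET read. Cells: FXR-UAS-bla HEK 293T. Treatment: compound with chenodeoxycholic acid 50 uM final, 16 h at 37 C.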

In experiment [8] the target is Vitamin D3 receptor (Homo sapiens) (UniProt P11473). Description: qHTS assay to identify small molecule agonists of the vitamin D receptor (VDR) signaling pathway (AID 743222; calls by dose curve). In short, it runs like this:
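VDR-bla cells were seeded, left 4 h, treated with compounds in DMSO for 16 h, incubated 2 h at RT with B/G FRET substrate, and read for fluorescence.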

The nature of experiment [9]: qHTS assay to identify small molecule antagonists of the peroxisome proliferator-activated receptor gamma (PPARg) signaling pathway - cell viability counter screen (AID 743194). Also: nearly all actives have a fitted effect of over 55% in size. The settings on record: Potency: co-treated with 50 nM rosiglitazone. In short, it runs like this: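 PPARg-UAS-bla HEK293H cells were plated, rested 5 h at 37 C, then treated with compounds plus rosiglitazone (50 nM final) for 17 h at 37 C; viability was then read by CellTiter-Glo luminescence after 30 min at room temperature.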

Experiment [10] is described as follows: qHTS assay for small molecule agonists of the antioxidant response element (ARE) signaling pathway (AID 743202; active = well fitted activation curve with a large enough effect in the signal ratio in the repeat runs, not every such curve was filed as active; the % refers to the signal ratio; also: potency is read from the fitted curve at half-maximal effect). In short, it runs like this:
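Read-out: LiveBLAzer B/G FRET substrate fluorescence after 2 h at room temperature, following 16 h compound treatment at 37 C of HepG2 cells carrying an ARE-driven beta-lactamase reporter.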

Experiment [11] can be described thus: qHTS assay for small molecule agonists of the antioxidant response element (ARE) signaling pathway - cell viability counter screen (AID 743203; calls by dose curve; also: nearly all actives have a fitted effect of over 55% in size; also: potency is read from the fitted curve at half-maximal effect). In short, it runs like this: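 Compounds in DMSO were pinned onto ARE-bla HepG2 cells plated 5 hrs earlier at 2,000 cells/well. Sixteen hours later at 37C/5% CO2, CellTiter-Glo was added and luminescence measured after 30 min at room temperature.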

Experiment [12] can be described thus: qHTS assay to identify small molecule agonists of the peroxisome proliferator-activated receptor delta (PPARd) signaling pathway - cell viability counter screen (AID 743211). Also: nearly all actives have a fitted effect of over 55% in size. Also: potency is read from the fitted curve at half-maximal effect. In short, it runs like this: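 Multiplexed format: after the 2 h room-temperature LiveBLAzer B/G FRET step, CellTiter-Glo was added to the same wells. Luminescence after 30 min gave cell viability; compound exposure was 17 h at 37C.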

The target in experiment [13] is Peroxisome proliferator-activated receptor delta (Homo sapiens) (UniProt Q03181). Description: qHTS assay to identify small molecule antagonists of the peroxisome proliferator-activated receptor delta (PPARd) signaling pathway (AID 743215; active = well fitted inhibition curve with a large enough effect in the signal ratio in the repeat runs, not every such curve was filed as active; the % refers to the signal ratio;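 also: cells stimulated with agonist L165041 at 300 nM final during compound exposure; series mostly up to about 62 µM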). In short, it runs like this: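 With L165041 present at 300 nM final, compounds were incubated 17 h at 37 C on PPARd UAS-bla HEK293H cells. A FRET-based beta-lactamase substrate was then applied for 2 h at room temperature and fluorescence intensity recorded.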
Sequence of Peroxisome proliferator-activated receptor delta (Homo sapiens) (Q03181 whole entry, looked up): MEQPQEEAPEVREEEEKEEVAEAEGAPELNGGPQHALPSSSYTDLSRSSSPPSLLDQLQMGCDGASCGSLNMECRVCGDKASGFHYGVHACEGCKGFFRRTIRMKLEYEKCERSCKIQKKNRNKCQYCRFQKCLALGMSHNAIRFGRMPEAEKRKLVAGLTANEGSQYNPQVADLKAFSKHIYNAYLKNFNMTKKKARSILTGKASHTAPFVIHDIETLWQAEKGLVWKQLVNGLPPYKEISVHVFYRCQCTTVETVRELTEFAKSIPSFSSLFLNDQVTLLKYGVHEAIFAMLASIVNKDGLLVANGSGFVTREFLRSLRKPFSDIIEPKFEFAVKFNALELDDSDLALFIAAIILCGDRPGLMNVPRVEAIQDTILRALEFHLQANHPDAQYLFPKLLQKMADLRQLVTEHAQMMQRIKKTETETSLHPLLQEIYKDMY

Experiment [14] has as its target Vitamin D3 receptor (Homo sapiens) (UniProt P11473). Description: qHTS assay to identify small molecule antagonists of the vitamin D receptor (VDR) signaling pathway (AID 743223; active = well fitted inhibition curve with a large enough effect in the signal ratio in the repeat runs, not every such curve was filed as active; the % refers to the signal ratio). In short, it runs like this:
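After VDR-bla cells are plated and left 4 h at 37C, DMSO-dissolved compounds and 3 nM (final) calcitriol agonist are added. Incubation continues 16 h at 37C; FRET beta-lactamase substrate then develops 2 h at room temperature.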

Experiment [15] deals with Peroxisome proliferator-activated receptor gamma (Homo sapiens) (UniProt P37231). Nature of the experiment: qHTS assay to identify small molecule antagonists of the peroxisome proliferator-activated receptor gamma (PPARg) signaling pathway (AID 743191; calls by dose curve; also: nearly all actives have a fitted effect of over 30% in size; also: potency is read from the fitted curve at half-maximal effect). In short, it runs like this: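 GeneBLAzer PPARg UAS-bla HEK293H cells carrying a UAS-driven beta-lactamase reporter were plated at 3000 cells/well, preincubated 5 h at 37C, then given compound for 17 h at 37C; LiveBLAzer B/G FRET substrate was read after 1 h at room temperature.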
Sequence of Peroxisome proliferator-activated receptor gamma (Homo sapiens) (P37231 whole entry, looked up): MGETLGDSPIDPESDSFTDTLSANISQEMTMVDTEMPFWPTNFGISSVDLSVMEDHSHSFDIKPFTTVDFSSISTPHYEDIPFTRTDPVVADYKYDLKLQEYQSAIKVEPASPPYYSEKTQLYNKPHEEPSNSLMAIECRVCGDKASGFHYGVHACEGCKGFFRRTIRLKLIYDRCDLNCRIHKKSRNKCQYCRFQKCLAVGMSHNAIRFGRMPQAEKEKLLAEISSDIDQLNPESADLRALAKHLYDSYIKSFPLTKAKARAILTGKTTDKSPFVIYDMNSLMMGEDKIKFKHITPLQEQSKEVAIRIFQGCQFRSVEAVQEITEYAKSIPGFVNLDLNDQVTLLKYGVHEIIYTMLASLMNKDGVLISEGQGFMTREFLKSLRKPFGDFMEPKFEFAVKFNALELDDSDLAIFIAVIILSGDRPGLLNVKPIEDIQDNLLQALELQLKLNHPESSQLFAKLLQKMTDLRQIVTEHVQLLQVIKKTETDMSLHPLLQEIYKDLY

Experiment [16] has as its target Bile acid receptor (Homo sapiens) (UniProt Q96RI1). Nature of the experiment: qHTS assay to identify small molecule antagonists of the farnesoid-X-receptor (FXR) signaling pathway (AID 743217; active = well fitted inhibition curve with a large enough effect in the signal ratio in the repeat runs, not every such curve was filed as active; the % refers to the signal ratio). The gist of the method: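 In this cell-based antagonist screen, inhibition of CDCA-driven (50 uM final) UAS-beta-lactamase expression in HEK 293T cells was measured by FRET fluorescence following 16 h compound exposure at 37 °C.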

Experiment [17] addresses Aryl hydrocarbon receptor (Homo sapiens) (UniProt P35869). Nature of the experiment: qHTS assay to identify small molecule that activate the aryl hydrocarbon receptor (AhR) signaling pathway (AID 743085).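 Also: HG2L7.5c1 human HepG2 liver cells with stably integrated DRE-driven firefly reporter; series mostly up to about 70 µM; nearly all actives have a fitted effect of over 15% in size.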 In short, it runs like this:
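Reporter assay in engineered HepG2 line HG2L7.5c1, whose plasmid carries twenty dioxin responsive elements upstream of firefly luciferase. Treatment lasted 24 h at 37C; ONE-Glo luminescence gauged induction.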

The target of experiment [18] is Peroxisome proliferator-activated receptor gamma (Homo sapiens) (UniProt P37231). Nature of the experiment: qHTS assay to identify small molecule agonists of the peroxisome proliferator-activated receptor gamma (PPARg) signaling pathway (AID 743094; active = well fitted activation curve with a large enough effect in the signal ratio in the repeat runs, not every such curve was filed as active; the % refers to the signal ratio). The gist of the method:
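Following 5 h plating at 37C, PPARg-bla HEK293H cells receive compound or DMSO for 17 h; fluorescence intensity is recorded after LiveBLAzer B/G loading for 1 h at room temperature.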

Experiment [19] is described as follows: qHTS assay to identify aromatase inhibitors - cell viability counter screen (AID 743084).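 Also: cells stimulated with testosterone during compound exposure; nearly all actives have a fitted effect of over 55% in size.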
A short description of experiment [20]: qHTS assay to identify small molecule that activate the aryl hydrocarbon receptor (AhR) signaling pathway - cell viability counter screen (AID 743086). Also: nearly all actives have a fitted effect of over 45% in size. Also: potency is read from the fitted curve at half-maximal effect. In short, it runs like this:
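HepG2-AhR-luc (HG2L7.5c1) cells, 4000/well, were preincubated 5 h at 37C, exposed to compound in qHTS format for 24 hr at 37C, then given CellTiter-Fluor for 30 min; viability was read as fluorescence in the reporter wells.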

Records with an inconclusive call do not appear. Activity calls are given as the source filed them. Unless noted, calls follow the shape of the dose curve; as a rule, active = well fitted curve in the direction sought with a large enough effect in the repeat runs; inconclusive = weak or mixed curves; inactive = no such curve, though single readings can be large; an effect the other way counts as inactive or inconclusive.

Sequence of Aryl hydrocarbon receptor (Homo sapiens) (P35869 whole entry, looked up): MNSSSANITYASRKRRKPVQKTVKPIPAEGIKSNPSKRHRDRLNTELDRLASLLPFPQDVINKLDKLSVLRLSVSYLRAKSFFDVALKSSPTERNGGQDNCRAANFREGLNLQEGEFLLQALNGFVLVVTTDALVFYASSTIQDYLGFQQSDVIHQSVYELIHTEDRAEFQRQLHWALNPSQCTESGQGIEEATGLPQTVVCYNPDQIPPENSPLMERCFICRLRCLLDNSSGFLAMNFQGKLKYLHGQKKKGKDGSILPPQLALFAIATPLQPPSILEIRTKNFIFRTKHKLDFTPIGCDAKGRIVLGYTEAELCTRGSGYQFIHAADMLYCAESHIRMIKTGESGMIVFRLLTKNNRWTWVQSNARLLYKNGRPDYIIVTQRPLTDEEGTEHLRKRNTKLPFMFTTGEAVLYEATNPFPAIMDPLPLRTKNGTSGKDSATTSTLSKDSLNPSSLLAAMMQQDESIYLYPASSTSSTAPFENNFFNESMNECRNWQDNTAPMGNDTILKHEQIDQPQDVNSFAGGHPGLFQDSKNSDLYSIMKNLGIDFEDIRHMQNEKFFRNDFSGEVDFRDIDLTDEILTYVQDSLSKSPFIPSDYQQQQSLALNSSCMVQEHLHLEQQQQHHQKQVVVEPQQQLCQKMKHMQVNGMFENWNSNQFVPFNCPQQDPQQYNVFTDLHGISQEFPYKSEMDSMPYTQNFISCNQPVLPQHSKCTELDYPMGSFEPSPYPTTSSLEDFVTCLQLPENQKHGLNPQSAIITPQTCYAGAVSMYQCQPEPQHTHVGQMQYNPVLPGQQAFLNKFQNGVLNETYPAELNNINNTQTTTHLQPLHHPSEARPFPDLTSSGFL
Sequence of Vitamin D3 receptor (Homo sapiens) (P11473 whole entry, looked up): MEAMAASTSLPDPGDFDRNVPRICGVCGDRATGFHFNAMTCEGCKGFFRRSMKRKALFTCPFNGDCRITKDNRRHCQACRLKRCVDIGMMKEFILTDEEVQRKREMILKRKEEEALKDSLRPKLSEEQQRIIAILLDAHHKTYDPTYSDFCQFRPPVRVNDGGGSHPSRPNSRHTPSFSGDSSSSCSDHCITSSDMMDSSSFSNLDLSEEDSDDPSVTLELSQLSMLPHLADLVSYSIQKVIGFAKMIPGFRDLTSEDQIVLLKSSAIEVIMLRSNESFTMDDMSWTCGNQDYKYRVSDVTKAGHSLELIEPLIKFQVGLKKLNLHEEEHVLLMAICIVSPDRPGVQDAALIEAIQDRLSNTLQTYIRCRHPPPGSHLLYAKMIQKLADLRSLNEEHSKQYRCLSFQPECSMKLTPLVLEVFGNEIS
Sequence of Bile acid receptor (Homo sapiens) (Q96RI1 whole entry, looked up): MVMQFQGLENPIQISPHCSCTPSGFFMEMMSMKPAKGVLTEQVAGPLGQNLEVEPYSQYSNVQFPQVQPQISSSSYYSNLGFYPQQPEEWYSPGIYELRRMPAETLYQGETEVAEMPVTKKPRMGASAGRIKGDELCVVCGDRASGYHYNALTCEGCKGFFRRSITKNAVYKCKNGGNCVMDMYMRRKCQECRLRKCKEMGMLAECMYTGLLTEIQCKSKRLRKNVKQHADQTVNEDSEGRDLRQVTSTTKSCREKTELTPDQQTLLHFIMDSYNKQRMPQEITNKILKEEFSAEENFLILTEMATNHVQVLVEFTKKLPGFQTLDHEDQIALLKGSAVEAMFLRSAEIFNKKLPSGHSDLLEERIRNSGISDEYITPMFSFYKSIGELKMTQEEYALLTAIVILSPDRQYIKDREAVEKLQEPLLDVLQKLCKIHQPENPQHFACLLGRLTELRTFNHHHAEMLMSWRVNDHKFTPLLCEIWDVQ

For the compound `O=C(Nc1ccccc1)Nc1ccnc(Cl)c1`, the Potency entry in [1], in experiment [4], in experiment [5] and in experiment [7] was “inactive” throughout. Further, the compound was called inactive in experiment [2], in experiment [3], in experiment [6] and in experiment [8].
Consider `CCCCc1c(C)nc(NCC)nc1OS(=O)(=O)N(C)C`, for which the Potency result in [9], in experiment [11], in experiment [1], in experiment [12], in [4] and in experiment [13] was “inactive” in each case. Also, the Potency result in experiment [5] and in experiment [7] was “inactive” in each case. Besides, the Potency in experiment [10] was 27.3 µM (active). Further, the result in experiment [2], in [3], in experiment [8] and in experiment [14] was inactive.
For the compound `CCO[C@H]1O[C@@H]2OC3(C)CC[C@H]4[C@H](C)CC[C@@H]([C@H]1C)[C@@]24OO3`, the Potency entry in experiment [15], in experiment [9], in [11], in [1], in [12] and in [4] was “inactive” throughout. Besides, the Potency result in [16], in experiment [5] and in experiment [7] was “inactive” throughout. Further, the outcome in experiment [2], in experiment [3], in experiment [6] and in experiment [14] was inactive.
As to `O=S(=O)(O)C(F)(F)C(F)(F)C(F)(F)C(F)(F)F`, the Potency result in experiment [17], in experiment [18], in experiment [11] and in experiment [12] was “inactive” in each case. Besides, the result in experiment [2] was inactive.
Regarding `Clc1ccc(C2(Cn3cncn3)CC(Br)CO2)c(Cl)c1` (stereo unspecified), the Potency entry in experiment [19], in experiment [18], in [15], in [9], in [10] and in experiment [11] was “inactive” throughout. In addition, the Potency entry in [1], in experiment [4], in [13], in [5] and in experiment [7] was “inactive” each time. For the same compound, the outcome in experiment [2], in [3], in experiment [6] and in experiment [14] was inactive.
With `O=S1OC[C@@H]2[C@H](CO1)[C@]1(Cl)C(Cl)=C(Cl)[C@@]2(Cl)C1(Cl)Cl` (stereo partly specified), the Potency entry in experiment [17], in [20], in [18], in experiment [15], in [4] and in experiment [16] was “inactive” throughout. Further, in experiment [7], the Potency result is “inactive”. Also, the compound was called inactive in [8].
For `O=C(N[C@H](c1ccccc1)[C@@H]1CN2CCC1CC2)c1c(Cl)ccc(C(F)(F)F)c1Cl`, the Potency entry in experiment [17], in experiment [9] and in [4] was “inactive” each time. In addition, the Potency is 4.97 µM (active) in experiment [15], 49.3 µM (active) in [11], 78.8 µM (active) in [12] and 70.2 µM (active) in experiment [5]. The compound was classed as inactive in experiment [2] and in experiment [6].
As for `C=C(C#N)CCC#N`, the Potency result in experiment [17], in experiment [20], in [18], in experiment [15], in experiment [9] and in experiment [11] was “inactive” throughout. For the same compound, the Potency entry in experiment [1], in experiment [5] and in experiment [7] was “inactive” each time. Moreover, the result in experiment [2] and in [8] was inactive.
Regarding `COP(=S)(OC)Oc1ccc([N+](=O)[O-])cc1Cl`, in experiment [20], the Potency was 61.1 µM (active). Moreover, the Potency entry in experiment [18], in [15], in experiment [9], in experiment [11], in experiment [1] and in experiment [13] was “inactive” in each case. Also, the Potency entry in experiment [5] and in [7] was “inactive” throughout. The compound was classed as inactive in experiment [2] and in [3].
Take `CO[C@@H]1[C@H](OC(=O)NC(=O)CCl)CC[C@]2(CO2)[C@H]1[C@@]1(C)O[C@@H]1CC=C(C)C`: the Potency entry in experiment [17], in experiment [20], in experiment [9], in [11], in [12] and in [13] was “inactive” in each case. For the same compound, the Potency result in experiment [7] is “inactive”. The Potency in experiment [5] is 0.0021 µM (active).
With `ClCc1cccc(Cl)c1`, the Potency result in experiment [15], in experiment [9], in [11], in experiment [1], in experiment [4] and in experiment [13] was “inactive” each time. Further, the Potency entry in experiment [16], in [5] and in experiment [7] was “inactive” in each case. The compound was called inactive in experiment [2], in [3], in experiment [6], in experiment [8] and in experiment [14].
On to `COC1=CC(=O)O[C@@H](CCc2ccccc2)C1`, for which the Potency result in experiment [17], in experiment [9], in [11], in experiment [1], in experiment [12] and in experiment [4] was “inactive” in each case. In addition, the Potency result in experiment [13], in experiment [5] and in experiment [7] was “inactive” throughout. In addition, the compound was called inactive in [2] and in [3].
